Usually AC50 stands for the concentration giving half of the maximal activity seen.

Calls of active or inactive are those of the source. Rule for the calls: active = hit-call score of the fitted dose curve at least 0.9, where 1 is the maximum; inactive = score below 0.9.

Read-out in this assay: Keratin 19 (KRT19), KRT19 (gene 3880)
Kind of assay: LTEA_HepaRG_KRT19: Life Technologies and Expression Analysis (LTEA) Assay for Keratin 19 (KRT19) using HepaRG (AID 2283512). To be noted: mRNA level, 48 h; actives raise or lower the signal. How it is done: LTEA_HepaRG is a cell based, multiplexed-readout assay that uses HepaRG, a human liver cell line, with measurements taken at 48 hours after chemical dosing on a 96-well plate.LTEA_HepaRG_KRT19 is one of 102 assay component(s) measured in the LTEA HepaRG cell culture assay. It is a marker of Cell proliferation, survival, death.Data from the assay component LTEA_HepaRG_KRT19 was analyzed into 1 endpoint. This assay endpoint, LTEA_HepaRG_KRT19, was analyzed with bidirectional fitting relative to DMSO as the negative control and baseline of activity. Using a type of inducible reporter, measures of mRNA induction for gain or loss-of-signal activity can be used to understand regulation of transcription factor activity. To generalize the intended target to other relatable targets, this assay endpoint is annotated to the filaments intended target family, where the subfamily is keratin.
A total of 1060 chemcials from the ToxCast library were tested in eight-point concentration-response experiments. Cell culture and cytotoxicity assays were conducted at Thermo Fisher Scientific's Custom Services facility (Madison, WI). A single lot of human HepaRG cells (Thermo Fisher Scientific, Frederick, MD) was used for the cell culture experiments. 96-well format collagen type I coated plates of human HepaRG cells were prepared using established methods. Briefly, cryopreserved HepaRG cells were thawed, plated at a density of approximately 100,000 cells/well in HepaRG Thaw, Plate, and General Purpose media (HPRG770, Thermo Fisher Scientific), and incubated for 48 hours. 0.5% DMSO was selected as vehicle control to balance the requisite need of DMSO in HepaRG cultures to maintain differentiation (for example, baseline metabolism, proportions of hepatocytes vs. cholangiocytes), while enabling further hepatic receptor pathway activation (for example, PXR and CAR) in response to chemical exposure. 48 hours after plating, the culture medium was replaced with HepaRG Serum-Free Incudtion Media. Cells were exposed to each test chemical in duplicate and maintained in CO2 incubators for another 48 hours. Chemical plates were thawed to room temperature and 200x concentrations of treatment groups were prepared. 8-point conentration-reponse curves were made with the highest exposure at 100 uM, followed by half-log dilutions, all in 0.5% DMSO. Each test plate contained variouse controls, induction positive controls (1mM phenobarbital), cytotoxicity positive controls ([…] aflatoxin B1), vehicle controls (0.5% DMSO), and total lysis controls (0.5% DMSO). Cell morphology images were taken using an Essen IncuCyte FLR automated microscope, with six 96-well plates imaged in about 24 minutes. Images were captured and exported and JPEG files. Spent culture media was transfered to black-well plates for the LDH assay, and remaining media was sorted at -80 C for later use. Cells were treated with RLT buffer and frozen until shipped for gene expression analysis. Total RNA was isolated from the cell suspension in 75 uL of Buffer RLT (Qiagen, Germantown, MD 20874) by Quintiles/Expression Analysis (Durham, NC) using a custom isolation procedure. Total RNA from each plate well was transferred to a preamplification plate. Fluidigm's 96.96 Dynamic ArrayTM (Fluidigm, Amsterdam, the Netherlands) technology was used for gene expression analyses by quantitative reverse transcription polymerase chain reaction (qRT-PCR, performed by Quintiles/Expression Analysis, Durham, NC)89. Standard TaqManTM Assays (Applied Biosystems/ThermoFisher Scientific, Foster City, CA) were used to assess the expression of 93 genes selected based on their selectivity and sensitivity to important hepatic receptors known to be modulated by environmental chemicals; importance in human hepatocyte functionality; and hepatotoxicity. […]
On to `CCC1(c2ccccc2)C(=O)N=C(O)NC1=O` (stereo not given), for which the call was inactive.

On to `CCCCN(CCCC)SN(C)C(=O)Oc1cccc2c1OC(C)(C)C2`, for which the result was inactive.

For the compound `Cc1cccc(N)c1`, the call was inactive.

On to `CCOC(=O)c1ccccc1C(=O)OCC`, for which the compound was classed as inactive.

`O=P1(N(CCCl)CCCl)NCCCO1` (stereo not given): the call was inactive.

As to `COCCOCCO`, the call was inactive.

Consider `CC(C)(C)OOC(C)(C)C`, for which the compound was classed as inactive.

On to `Cc1ccc(N)cc1N`, for which the compound was classed as inactive.

On to `CCOP(=S)(OCC)SCSCC`, for which the result was inactive.

Regarding `CCNc1nc(Cl)nc(NC(C)(C)C)n1`, the AC50 is 10.7 µM (active).

Consider `c1nc[nH]n1`, for which the call was inactive.

As for `[N-]=[N+]=[N-]`, the AC50 is 64.8 µM (active).

Take `c1ccc2c(c1)Nc1ccccc1S2`: the AC50 is 41.5 µM (active).

On to `CCN(CC)c1ccccc1`, for which the compound was called inactive.

For the compound `CCOc1ccc(C(C)(C)COCc2cccc(Oc3ccccc3)c2)cc1`, the outcome was inactive.

As to `Cc1ccc(O)cc1C`, the outcome was inactive.

In the case of `CN(C)C(=O)Cl`, the outcome was inactive.

Turning to `CSC(C)(C)C=NO`, the outcome was inactive.

`ClC(Cl)(Cl)c1ccccc1`: the call was inactive.

For the compound `ClC1=C(Cl)C2(Cl)C3C(Cl)C(Cl)CC3C1(Cl)C2(Cl)Cl` (stereo not given), the compound was called inactive.

As for `CCCCc1ccccc1`, the call was inactive.

With `CCC(C)(C)c1ccc(O)cc1`, the call was inactive.

Turning to `O=[N+]([O-])c1ccc(Cl)c(Cl)c1`, the call was inactive.

As for `CC(Cc1ccc(OCC(=O)O)cc1)NCC(O)c1csc(C(F)(F)F)n1` (stereo not given), the AC50 is 0.138 µM (active).

For the compound `O=[N+]([O-])c1ccccc1`, the result was inactive.

Take `CCOS(=O)(=O)OCC`: the compound was classed as inactive.

As for `ClC(Cl)c1ccccc1`, the compound was called inactive.

Consider `Cc1ccc([N+](=O)[O-])cc1C`, for which the call was inactive.

In the case of `O=C(O)C(Cl)Cl`, the compound was classed as inactive.

On to `O=C(O)C1C(C(=O)O)C2(Cl)C(Cl)=C(Cl)C1(Cl)C2(Cl)Cl` (stereo not given), for which the call was inactive.

`c1cc2c3c(cccc3c1)CC2`: the compound was classed as inactive.

Consider `Nc1ccc(Cl)cc1`, for which the call was inactive.

Consider `CCCCN(CCCC)N=O`, for which the call was inactive.

Consider `CC(Cl)(Cl)C(=O)O`, for which the result was inactive.

With `c1ccc(OP(Oc2ccccc2)Oc2ccccc2)cc1`, the compound was called inactive.

For `CCOP(=S)(Oc1ccc([N+](=O)[O-])cc1)c1ccccc1` (stereo not given), the AC50 was 15.9 µM (active).

Turning to `O=P(Oc1ccccc1)(Oc1ccccc1)Oc1ccccc1`, the AC50 was 0.981 µM (active).

For the compound `OCC1CO1` (stereo not given), the compound was called inactive.

Consider `Nc1cc2c3c(c1)C(c1ccccc1)=N[C@@H](NC(=O)c1cccnc1)C(=O)N3CC2`, for which the result was inactive.

As for `CCCCCCCc1ccc(O)cc1`, the compound was classed as inactive.

(Values after PubChem BioAssay (EPA / NIEHS).)
